Anthrax LF inh2 = Bacillus anthracis LF protease inhibitors, primary screen, biochemical, multiplex microsphere, MLPCN library. Lethal factor (Bacillus anthracis), P15917. multiplex microsphere protease cleavage assay. 360,000 compounds, 0.12% hits. inhibition, % at 10 µM; in the data active = inhibition above about 30%; inconclusive = no clear call, values can overlap the other calls; also: plate controls were buffer without enzyme for full effect and enzyme alone for no effect
Target sequence (P15917 whole entry, looked up): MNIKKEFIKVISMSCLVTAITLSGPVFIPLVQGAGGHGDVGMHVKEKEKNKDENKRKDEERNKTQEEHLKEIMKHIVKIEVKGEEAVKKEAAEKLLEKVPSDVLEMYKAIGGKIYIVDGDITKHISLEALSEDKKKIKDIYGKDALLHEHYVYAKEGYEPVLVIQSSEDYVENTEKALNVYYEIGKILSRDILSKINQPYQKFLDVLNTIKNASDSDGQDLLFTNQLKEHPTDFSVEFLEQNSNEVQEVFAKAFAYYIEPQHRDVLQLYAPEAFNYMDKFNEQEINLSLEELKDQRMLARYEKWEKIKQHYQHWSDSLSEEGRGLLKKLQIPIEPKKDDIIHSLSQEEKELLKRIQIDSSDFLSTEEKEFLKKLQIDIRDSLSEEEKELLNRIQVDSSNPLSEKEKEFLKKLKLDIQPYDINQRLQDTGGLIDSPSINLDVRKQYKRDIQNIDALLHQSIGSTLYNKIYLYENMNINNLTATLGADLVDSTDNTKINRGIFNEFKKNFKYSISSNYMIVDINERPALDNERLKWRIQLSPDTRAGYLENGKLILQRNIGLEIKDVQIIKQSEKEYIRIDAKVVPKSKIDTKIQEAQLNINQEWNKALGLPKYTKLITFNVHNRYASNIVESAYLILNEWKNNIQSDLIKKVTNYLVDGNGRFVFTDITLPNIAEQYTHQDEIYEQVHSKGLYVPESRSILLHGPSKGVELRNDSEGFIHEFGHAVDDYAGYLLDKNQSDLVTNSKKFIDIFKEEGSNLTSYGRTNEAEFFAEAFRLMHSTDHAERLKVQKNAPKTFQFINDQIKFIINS
CCHF vOTU inh = CCHFV vOTU protease inhibitors, primary screen, biochemical, Pep-AMC substrate, fluorescence. 370,000 compounds, 0.55% hits. inhibition, % at 11.5 µM. Crimean-Congo hemorrhagic fever virus L polyprotein viral ovarian tumor (vOTU) protease …; in the data active = inhibition above about 30%; also: 0% = vehicle wells with enzyme and 100% = no enzyme wells
Autofluor counter = counter-screen for toxin protease inhibitors: compound fluorescence; 360,000 compounds, 3.1% hits; compound autofluorescence counterscreen, microsphere flow cytometry; active compounds read high; fluorescence intensity (concentration not given with the values); in the data active = fluorescence intensity above about 16000; inconclusive = no clear call, values can overlap the other calls
BoNT A protease = BoNT/A light chain protease inhibitors, primary screen, biochemical, flow cytometry, MLPCN library; Botulinum neurotoxin type A light chain protease (Clostridium botulinum A str. ATCC 3502); multiplex microsphere protease substrate cleavage; inhibition, % at 10 µM; 360,000 compounds, 0.17% hits; AID 588499, 2011; in the data active = inhibition above about 30%; inconclusive = no clear call, values can overlap the other calls; also: plate controls were buffer without enzyme for full effect and enzyme alone for no effect
3CLpro inhibitor = SARS-CoV 3CLpro protease inhibitors, primary screen, biochemical, quenched FRET; AID 1706, 2009; Replicase polyprotein 1ab (Severe acute respiratory syndrome coronavirus), P0C6X7; inhibition, % at 6 µM; 290,000 compounds, 0.14% hits; recombinant SARS-CoV 3CLpro, quenched FRET peptide cleavage; in the data active = inhibition above about 12%
BoNT-F LC inh = BoNT/F light chain protease inhibitors, primary screen, biochemical, flow cytometry, MLPCN library; Multiplex microsphere protease cleavage assay; 360,000 compounds, 0.22% hits; AID 588497, 2011; inhibition, % at 10 µM; in the data active = inhibition above about 35%, passing the limit was not always enough; inconclusive = no clear call, values can overlap the other calls; also: plate controls were buffer without enzyme for full effect and enzyme alone for no effect
BoNT-A LC CP1 = BoNT/A light chain protease inhibitors, confirmation, biochemical, flow cytometry, cherry pick 1 | shares compounds with BoNT-F LC inh | inhibition, % at 10 µM | AID 602139, 2011 | 720 compounds, 3% hits | multiplex microsphere protease assay; in the data active = inhibition above about 32%
BoNT-F LC CP1 = BoNT/F light chain protease inhibitors, confirmation, biochemical, flow cytometry, cherry pick 1. 720 tested, under 10 active. multiplex microsphere protease cleavage assay. inhibition, % at 10 µM. shares compounds with BoNT-F LC inh. AID 602140, 2011
LF protease CP1 = Bacillus anthracis LF protease inhibitors, confirmation, biochemical, multiplex microsphere, cherry pick 1; multiplex microsphere protease cleavage assay; inhibition, % at 10 µM; AID 602142, 2011; shares compounds with BoNT-F LC inh; 720 tested, under 10 active
* marks the source's active call; other numbers are inactive results. A selection: hits, their analogues and other compounds. The true share with any hit is near 3.9%. Unless noted, no rule for the calls is given here.

CC(O)CNc1ccc([N+](=O)[O-])c2cccnc12 (stereo not drawn) was read as Anthrax LF inh2 -2, CCHF vOTU inh 27, Autofluor counter 2237, BoNT A protease 0, 3CLpro inhibitor -3 and BoNT-F LC inh -4.
Screening CCN(CC)c1nc2cc(OC)ccc2cc1C#N returned Anthrax LF inh2 19, CCHF vOTU inh -8, Autofluor counter 5562, BoNT A protease 31*, 3CLpro inhibitor 1, BoNT-F LC inh 23, BoNT-A LC CP1 3, BoNT-F LC CP1 2 and LF protease CP1 -2.
CCc1c2ccccc2nn1-c1ccccc1C(=O)C(C)=O was read as Anthrax LF inh2 7, CCHF vOTU inh 0, Autofluor counter 4089, BoNT A protease -5, 3CLpro inhibitor -6 and BoNT-F LC inh -5.
`O=C1c2ccccc2C(=O)C12Cc1ccccc1N1CCN(c3ccccc3)CC12` (stereo not drawn) gave Anthrax LF inh2 -11, CCHF vOTU inh -4, Autofluor counter 4508, BoNT A protease 0, 3CLpro inhibitor 1 and BoNT-F LC inh 0.
`CCn1c(C)c(C(C)=O)c(N2CCN(c3ccccc3)CC2)nc1=S` gave Anthrax LF inh2 20, CCHF vOTU inh 8, Autofluor counter 3921, BoNT A protease 46*, 3CLpro inhibitor 3, BoNT-F LC inh -55, BoNT-A LC CP1 -4, BoNT-F LC CP1 -16 and LF protease CP1 1.
`Clc1ccc(-c2nc(N3CCCCC3)nc3ccccc23)cc1` gave Anthrax LF inh2 16, CCHF vOTU inh 2, Autofluor counter 10695, BoNT A protease 32*, 3CLpro inhibitor -5, BoNT-F LC inh 59*, BoNT-A LC CP1 11, BoNT-F LC CP1 -1 and LF protease CP1 2.
`COCCCNC(=S)NNC(=S)Nc1ccccc1` gave Anthrax LF inh2 0, CCHF vOTU inh 5, Autofluor counter 5310, BoNT A protease -2, 3CLpro inhibitor 1 and BoNT-F LC inh -12.
For Cc1cc(C)c(NC(=O)C2CCCO2)c(C)c1NC(=O)C1CCCO1 (stereo not drawn) the results were Anthrax LF inh2 -7, CCHF vOTU inh 12, Autofluor counter 2848, BoNT A protease -2, 3CLpro inhibitor -4, BoNT-F LC inh 38*, BoNT-A LC CP1 0, BoNT-F LC CP1 -4 and LF protease CP1 -6.
Screening COc1ccc(CCNC(=O)c2ccc3c(c2)OCO3)cc1 returned Anthrax LF inh2 3, CCHF vOTU inh 6, Autofluor counter 5785, BoNT A protease 64*, 3CLpro inhibitor 2, BoNT-F LC inh 2, BoNT-A LC CP1 1, BoNT-F LC CP1 -2 and LF protease CP1 2.
`CCCCCCN1CCS(=O)(=O)N(Cc2ccc(OC)cc2)C(C(=O)OC)C1` (stereo not drawn) gave CCHF vOTU inh 6.
Screening Cc1oc(C)c(S(=O)(=O)NCc2cccs2)c1C(=O)O returned Anthrax LF inh2 38*, CCHF vOTU inh 8, Autofluor counter 4495, BoNT A protease inconclusive, 3CLpro inhibitor -1, BoNT-F LC inh inconclusive, BoNT-A LC CP1 0, BoNT-F LC CP1 -3 and LF protease CP1 2.
For CC(C)Oc1ccc(C(=O)CCN2CCOCC2)cc1 the results were Anthrax LF inh2 0, CCHF vOTU inh -15, Autofluor counter 4370, BoNT A protease 1, BoNT-F LC inh -8, BoNT-A LC CP1 -1, BoNT-F LC CP1 -6 and LF protease CP1 0.
Screening COc1ccc2nc(C)cc(Nc3ccc(C(=O)O)cc3)c2c1 returned Anthrax LF inh2 -3, Autofluor counter 3557, BoNT A protease -2, 3CLpro inhibitor -2, BoNT-F LC inh 39*, BoNT-A LC CP1 -1, BoNT-F LC CP1 -3 and LF protease CP1 2.
Screening CCOc1ccc(NC(=O)CSc2nnc(-c3ccncc3)n2CC2CCCO2)cc1 (stereo not drawn) returned Anthrax LF inh2 -1, CCHF vOTU inh -4, Autofluor counter 3671, BoNT A protease 0, 3CLpro inhibitor -5 and BoNT-F LC inh -1.
`COC(=O)n1c(=O)oc2ccc(S(=O)(=O)N3CCCCC3)cc21` gave Anthrax LF inh2 -7, CCHF vOTU inh 5, Autofluor counter 4974, BoNT A protease 0, 3CLpro inhibitor -2 and BoNT-F LC inh 2.
For COc1cccc(CNC(=O)C(CCSC)NS(=O)(=O)c2ccc3c(c2)oc(=O)n3C)c1 (stereo not drawn) the results were Anthrax LF inh2 -3, CCHF vOTU inh 18, Autofluor counter 4362, BoNT A protease 1, 3CLpro inhibitor -3, BoNT-F LC inh 37*, BoNT-A LC CP1 0, BoNT-F LC CP1 0 and LF protease CP1 -7.
Screening Cc1ccccc1Cn1cc(NC(=O)c2cc3nc(-c4ccco4)cc(C(F)(F)F)n3n2)cn1 returned Anthrax LF inh2 -2, CCHF vOTU inh -10, Autofluor counter 2908, BoNT A protease 0, 3CLpro inhibitor 5, BoNT-F LC inh 12, BoNT-A LC CP1 1, BoNT-F LC CP1 0 and LF protease CP1 -3.
For CCC(C)NC(=O)c1c(N)n(Cc2ccc3c(c2)OCO3)c2nc3ccccc3nc12 (stereo not drawn) the results were Anthrax LF inh2 14, CCHF vOTU inh 16, Autofluor counter 4797, BoNT A protease 30*, 3CLpro inhibitor 0, BoNT-F LC inh -14, BoNT-A LC CP1 4, BoNT-F LC CP1 -6 and LF protease CP1 -4.
For COc1cccc(S(=O)(=O)NCc2ccc(C(=O)NCC3CCCO3)cc2)c1 (stereo not drawn) the results were Anthrax LF inh2 -19, CCHF vOTU inh -3, Autofluor counter 10761, BoNT A protease 29, 3CLpro inhibitor 4, BoNT-F LC inh 38*, BoNT-A LC CP1 -1, BoNT-F LC CP1 -3 and LF protease CP1 0.
CCOc1ccc(CCNC(=O)c2cc(S(=O)(=O)N3CCOCC3)ccc2C)cc1OCC was read as Anthrax LF inh2 -9, CCHF vOTU inh 6, Autofluor counter 10377, BoNT A protease -18 and BoNT-F LC inh -9.
Screening COc1ccc(-c2cnc3n2CCCCC3)cc1 returned Anthrax LF inh2 9, CCHF vOTU inh -9, Autofluor counter 3877, BoNT A protease 5, 3CLpro inhibitor -4, BoNT-F LC inh 42*, BoNT-A LC CP1 -1, BoNT-F LC CP1 -1 and LF protease CP1 1.

Bioassay records from PubChem.
